# Laboratory results: article PMC7862700, “An all-to-all approach to the identification of sequence-specific readers for epigenetic DNA modifications on cytosine”
# Tests used:
# Experiment in all cases: DAPPL (digital affinity profiling via proximity ligation, sequencing); 10 mM Tris-HCl pH 7.5, 50 mM NaCl, 1 mM DTT, 4% glycerol, room temperature, 30 min; GST-TFs on glutathione beads, 16-mer random dsDNA library, 0.1% formaldehyde crosslink after washing; high values mean tight binding
# FEV = target: T1, FEV (Homo sapiens, UniProt Q99581 1-238); conditions: protein: recombinant; tags: N-terminal GST; dsDNA, one strand shown
# T1 sequence: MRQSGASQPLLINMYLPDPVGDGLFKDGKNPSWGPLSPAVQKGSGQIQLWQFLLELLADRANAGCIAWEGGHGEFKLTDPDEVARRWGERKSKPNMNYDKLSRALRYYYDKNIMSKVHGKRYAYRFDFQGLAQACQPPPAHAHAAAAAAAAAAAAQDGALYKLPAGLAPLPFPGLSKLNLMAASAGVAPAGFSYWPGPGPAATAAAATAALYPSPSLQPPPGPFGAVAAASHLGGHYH
# In short: (§1)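 GST fusions of human transcription factors were expressed in yeast and captured with glutathione beads. Once given DNA barcodes and pooled alongside a tag-only sample, they were incubated for 30 min at room temperature with 200 nmole of a random double-stranded 16-mer DNA library in Tris/NaCl/DTT/glycerol buffer, then washed, crosslinked (0.1% formaldehyde), proximity-ligated, PCR-amplified and sequenced on an Illumina NextSeq500. The binding signal of each hexamer is its read frequency for a factor divided by its frequency for the tag-only sample.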
# ETV5 = ETV5 (Homo sapiens, UniProt P41161 1-510); conditions: protein: recombinant; tags: N-terminal GST; dsDNA, one strand shown
# In short: as §1
# HSF1 = HSF1 (Homo sapiens, UniProt Q00613 1-529); conditions: protein: recombinant; tags: N-terminal GST; chain copies: 3; dsDNA, one strand shown
# In short: as §1
# SPIC = target: T2, SPIC (Homo sapiens, UniProt Q8N5J4 1-248); conditions: protein: recombinant; tags: N-terminal GST; dsDNA, one strand shown
# T2 sequence: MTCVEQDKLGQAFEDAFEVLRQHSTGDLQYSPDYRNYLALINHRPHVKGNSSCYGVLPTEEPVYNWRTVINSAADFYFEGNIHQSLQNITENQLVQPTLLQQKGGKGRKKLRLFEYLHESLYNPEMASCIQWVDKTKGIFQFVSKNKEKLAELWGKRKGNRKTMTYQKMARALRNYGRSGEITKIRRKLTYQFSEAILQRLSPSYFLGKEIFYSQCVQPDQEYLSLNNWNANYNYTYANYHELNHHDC
# In short: as §1
# ELF4 = ELF4 (Homo sapiens, UniProt Q99607 1-663); conditions: protein: recombinant; tags: N-terminal GST; dsDNA, one strand shown
# In short: as §1
# ELK4 = target: T3, ELK4 (Homo sapiens, UniProt P28324-2 1-405); conditions: protein: recombinant; tags: N-terminal GST; dsDNA, one strand shown
# T3 sequence: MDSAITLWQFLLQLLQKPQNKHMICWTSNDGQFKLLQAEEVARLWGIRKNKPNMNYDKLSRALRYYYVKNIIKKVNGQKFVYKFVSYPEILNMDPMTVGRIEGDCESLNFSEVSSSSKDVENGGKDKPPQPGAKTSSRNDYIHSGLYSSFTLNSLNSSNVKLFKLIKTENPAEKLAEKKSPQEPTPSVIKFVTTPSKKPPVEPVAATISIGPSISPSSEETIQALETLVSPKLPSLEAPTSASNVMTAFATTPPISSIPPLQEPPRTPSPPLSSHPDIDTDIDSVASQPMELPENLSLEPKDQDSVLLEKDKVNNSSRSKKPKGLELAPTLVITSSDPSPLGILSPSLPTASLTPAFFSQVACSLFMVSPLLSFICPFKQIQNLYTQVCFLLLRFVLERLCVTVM
# In short: as §1
# ELF3 = target: T4, ELF3 (Homo sapiens, UniProt P78545 1-371); conditions: protein: recombinant; tags: N-terminal GST; dsDNA, one strand shown
# T4 sequence: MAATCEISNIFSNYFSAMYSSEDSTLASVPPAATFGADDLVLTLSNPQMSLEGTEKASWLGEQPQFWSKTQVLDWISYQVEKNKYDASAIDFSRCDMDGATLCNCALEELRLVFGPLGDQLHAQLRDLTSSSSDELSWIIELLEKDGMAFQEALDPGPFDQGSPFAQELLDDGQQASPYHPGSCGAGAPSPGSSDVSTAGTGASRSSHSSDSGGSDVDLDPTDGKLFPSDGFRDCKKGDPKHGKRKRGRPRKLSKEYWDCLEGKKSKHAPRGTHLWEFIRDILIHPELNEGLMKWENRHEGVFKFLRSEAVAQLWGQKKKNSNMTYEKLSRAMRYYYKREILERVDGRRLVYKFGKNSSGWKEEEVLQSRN
# In short: as §1
# CRX = CRX (Homo sapiens, UniProt O43186 1-299); conditions: protein: recombinant; tags: N-terminal GST; dsDNA, one strand shown
# In short: as §1
# ETV1 = ETV1 (Homo sapiens, UniProt P50549 1-477); conditions: protein: recombinant; tags: N-terminal GST; dsDNA, one strand shown
# In short: as §1
# ERF = target: T5, ERF (Homo sapiens, UniProt P50548 1-548); conditions: protein: recombinant; tags: N-terminal GST; dsDNA, one strand shown
# T5 sequence: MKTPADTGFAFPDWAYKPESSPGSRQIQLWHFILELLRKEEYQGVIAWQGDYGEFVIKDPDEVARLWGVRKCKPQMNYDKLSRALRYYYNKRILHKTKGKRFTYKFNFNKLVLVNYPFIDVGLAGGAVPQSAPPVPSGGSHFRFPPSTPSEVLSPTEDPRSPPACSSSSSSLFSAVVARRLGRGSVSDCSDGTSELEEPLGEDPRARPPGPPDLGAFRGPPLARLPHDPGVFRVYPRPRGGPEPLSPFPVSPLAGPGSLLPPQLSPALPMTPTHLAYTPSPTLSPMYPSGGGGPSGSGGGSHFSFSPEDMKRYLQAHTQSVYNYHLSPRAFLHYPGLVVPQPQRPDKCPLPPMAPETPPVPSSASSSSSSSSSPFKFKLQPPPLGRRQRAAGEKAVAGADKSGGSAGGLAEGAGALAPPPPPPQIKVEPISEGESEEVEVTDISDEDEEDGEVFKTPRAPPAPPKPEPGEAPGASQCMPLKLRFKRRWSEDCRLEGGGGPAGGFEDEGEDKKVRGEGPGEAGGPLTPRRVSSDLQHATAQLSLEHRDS
# In short: as §1
# ETV3L = target: T6, ETV3L (Homo sapiens, UniProt Q6ZN32 1-361); conditions: protein: recombinant; tags: N-terminal GST; dsDNA, one strand shown
# T6 sequence: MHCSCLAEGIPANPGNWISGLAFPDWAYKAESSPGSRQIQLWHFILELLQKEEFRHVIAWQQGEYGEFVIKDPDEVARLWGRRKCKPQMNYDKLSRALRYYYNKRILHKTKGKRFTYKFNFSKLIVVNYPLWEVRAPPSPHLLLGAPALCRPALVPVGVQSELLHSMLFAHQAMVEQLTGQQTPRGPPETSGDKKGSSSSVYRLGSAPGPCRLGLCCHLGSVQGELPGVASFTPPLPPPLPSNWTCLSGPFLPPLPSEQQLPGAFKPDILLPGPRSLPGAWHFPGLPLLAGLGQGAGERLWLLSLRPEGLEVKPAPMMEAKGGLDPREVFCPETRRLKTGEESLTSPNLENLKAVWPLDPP
# In short: as §1
# ETS2 = target: T7, ETS2 (Homo sapiens, UniProt P15036 1-469); conditions: protein: recombinant; tags: N-terminal GST; dsDNA, one strand shown
# T7 sequence: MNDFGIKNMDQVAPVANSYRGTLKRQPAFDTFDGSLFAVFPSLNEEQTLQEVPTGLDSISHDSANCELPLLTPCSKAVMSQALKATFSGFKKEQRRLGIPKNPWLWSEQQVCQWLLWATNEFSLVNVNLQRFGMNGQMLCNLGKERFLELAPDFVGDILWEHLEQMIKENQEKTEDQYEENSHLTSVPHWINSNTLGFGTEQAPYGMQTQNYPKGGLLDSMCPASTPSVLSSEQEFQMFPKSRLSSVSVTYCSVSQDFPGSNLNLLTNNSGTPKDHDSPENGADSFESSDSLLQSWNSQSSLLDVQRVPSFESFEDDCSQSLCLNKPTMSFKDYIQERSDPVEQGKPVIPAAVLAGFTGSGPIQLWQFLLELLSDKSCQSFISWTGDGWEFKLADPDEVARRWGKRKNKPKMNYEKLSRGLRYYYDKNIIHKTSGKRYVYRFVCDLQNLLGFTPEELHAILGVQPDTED
# In short: as §1
# SPDEF = target: T8, SPDEF (Homo sapiens, UniProt O95238 1-335); conditions: protein: recombinant; tags: N-terminal GST; dsDNA, one strand shown
# T8 sequence: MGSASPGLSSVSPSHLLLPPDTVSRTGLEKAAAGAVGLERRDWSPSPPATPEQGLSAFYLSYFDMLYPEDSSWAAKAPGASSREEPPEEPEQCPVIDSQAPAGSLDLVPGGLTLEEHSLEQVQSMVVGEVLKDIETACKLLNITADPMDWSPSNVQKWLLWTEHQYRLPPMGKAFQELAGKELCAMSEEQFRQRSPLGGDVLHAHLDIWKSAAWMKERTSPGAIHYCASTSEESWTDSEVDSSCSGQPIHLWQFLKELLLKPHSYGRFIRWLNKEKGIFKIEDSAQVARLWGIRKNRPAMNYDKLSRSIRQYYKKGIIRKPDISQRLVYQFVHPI
# In short: as §1
# ETV7 = target: T9, ETV7 (Homo sapiens, UniProt Q9Y603 1-341); conditions: protein: recombinant; tags: N-terminal GST; dsDNA, one strand shown
# T9 sequence: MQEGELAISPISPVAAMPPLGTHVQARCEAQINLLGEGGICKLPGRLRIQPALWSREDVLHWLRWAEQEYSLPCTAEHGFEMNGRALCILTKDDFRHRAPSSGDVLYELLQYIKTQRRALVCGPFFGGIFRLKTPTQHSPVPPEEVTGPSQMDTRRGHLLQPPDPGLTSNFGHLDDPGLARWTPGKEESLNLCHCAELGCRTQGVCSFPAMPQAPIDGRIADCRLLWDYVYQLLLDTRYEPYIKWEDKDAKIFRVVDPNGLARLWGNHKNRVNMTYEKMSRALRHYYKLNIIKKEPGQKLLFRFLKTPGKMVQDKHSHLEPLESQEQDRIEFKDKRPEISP
# In short: as §1
# ELF5 = target: T10, ELF5 (Homo sapiens, UniProt Q9UKW6-2 1-255); conditions: protein: recombinant; tags: N-terminal GST; dsDNA, one strand shown
# T10 sequence: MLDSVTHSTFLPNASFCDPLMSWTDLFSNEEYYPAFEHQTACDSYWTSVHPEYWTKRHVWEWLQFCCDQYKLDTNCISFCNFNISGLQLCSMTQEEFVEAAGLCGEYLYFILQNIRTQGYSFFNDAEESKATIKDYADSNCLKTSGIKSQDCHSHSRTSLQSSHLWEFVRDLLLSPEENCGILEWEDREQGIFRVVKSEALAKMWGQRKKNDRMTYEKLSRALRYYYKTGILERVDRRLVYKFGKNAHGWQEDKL
# In short: as §1
# ETV3 = target: T11, ETV3 (Homo sapiens, UniProt P41162-2 1-143); conditions: protein: recombinant; tags: N-terminal GST; dsDNA, one strand shown
# T11 sequence: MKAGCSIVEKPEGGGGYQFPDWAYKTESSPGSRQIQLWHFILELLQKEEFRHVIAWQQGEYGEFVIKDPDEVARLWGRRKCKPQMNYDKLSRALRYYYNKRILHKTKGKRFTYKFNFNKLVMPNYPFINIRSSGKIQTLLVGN
# In short: as §1
# ETV6 = ETV6 (Homo sapiens, UniProt P41212 1-452); conditions: protein: recombinant; tags: N-terminal GST; dsDNA, one strand shown
# In short: as §1
# Chain of ELF4 (Q99607 whole entry): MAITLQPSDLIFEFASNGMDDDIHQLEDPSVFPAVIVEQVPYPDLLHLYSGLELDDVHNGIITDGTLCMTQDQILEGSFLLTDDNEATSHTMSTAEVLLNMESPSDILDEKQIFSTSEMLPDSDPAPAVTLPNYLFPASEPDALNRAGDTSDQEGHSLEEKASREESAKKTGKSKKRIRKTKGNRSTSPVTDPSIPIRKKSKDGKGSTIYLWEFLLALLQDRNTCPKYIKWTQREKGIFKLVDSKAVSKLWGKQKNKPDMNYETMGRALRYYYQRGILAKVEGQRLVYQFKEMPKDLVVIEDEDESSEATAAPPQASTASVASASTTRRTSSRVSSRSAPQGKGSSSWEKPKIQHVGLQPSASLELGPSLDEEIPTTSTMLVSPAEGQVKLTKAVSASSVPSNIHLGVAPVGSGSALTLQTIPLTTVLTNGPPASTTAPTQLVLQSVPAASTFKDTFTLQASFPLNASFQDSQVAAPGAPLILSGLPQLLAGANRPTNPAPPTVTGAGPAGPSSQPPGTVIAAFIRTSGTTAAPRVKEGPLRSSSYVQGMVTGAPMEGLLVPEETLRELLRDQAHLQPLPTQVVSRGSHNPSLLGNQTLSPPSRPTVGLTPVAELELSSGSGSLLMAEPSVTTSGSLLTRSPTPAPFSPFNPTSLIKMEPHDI
# Chain of HSF1 (Q00613 whole entry): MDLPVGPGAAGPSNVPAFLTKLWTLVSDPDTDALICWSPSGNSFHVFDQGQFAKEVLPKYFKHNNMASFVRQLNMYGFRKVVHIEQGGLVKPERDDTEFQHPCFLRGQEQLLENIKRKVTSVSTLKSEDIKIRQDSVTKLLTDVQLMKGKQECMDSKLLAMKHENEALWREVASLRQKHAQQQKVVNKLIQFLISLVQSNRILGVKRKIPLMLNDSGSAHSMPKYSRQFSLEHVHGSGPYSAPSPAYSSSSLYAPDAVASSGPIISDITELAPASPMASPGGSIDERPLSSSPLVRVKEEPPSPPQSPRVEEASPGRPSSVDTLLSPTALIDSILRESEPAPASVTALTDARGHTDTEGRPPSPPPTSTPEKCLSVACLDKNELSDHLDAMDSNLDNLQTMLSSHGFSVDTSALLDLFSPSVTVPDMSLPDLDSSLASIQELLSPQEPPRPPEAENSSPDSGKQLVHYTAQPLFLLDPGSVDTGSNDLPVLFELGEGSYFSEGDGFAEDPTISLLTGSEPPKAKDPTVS
# Chain of ETV1 (P50549 whole entry): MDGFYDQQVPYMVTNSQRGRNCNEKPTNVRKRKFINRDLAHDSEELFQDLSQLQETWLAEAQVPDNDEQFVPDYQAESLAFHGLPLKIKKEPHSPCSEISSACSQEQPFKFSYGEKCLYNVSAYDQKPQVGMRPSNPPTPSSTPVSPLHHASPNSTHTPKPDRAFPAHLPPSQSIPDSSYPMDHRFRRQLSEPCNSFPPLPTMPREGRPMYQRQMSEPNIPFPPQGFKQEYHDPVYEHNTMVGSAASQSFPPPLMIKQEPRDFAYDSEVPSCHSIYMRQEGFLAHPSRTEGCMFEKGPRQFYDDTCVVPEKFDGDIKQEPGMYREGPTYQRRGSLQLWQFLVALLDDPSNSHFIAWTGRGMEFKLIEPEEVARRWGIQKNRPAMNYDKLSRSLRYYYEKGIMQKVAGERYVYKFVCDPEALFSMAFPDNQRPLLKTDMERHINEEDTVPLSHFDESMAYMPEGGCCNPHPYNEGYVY
# Chain of ETV5 (P41161 whole entry): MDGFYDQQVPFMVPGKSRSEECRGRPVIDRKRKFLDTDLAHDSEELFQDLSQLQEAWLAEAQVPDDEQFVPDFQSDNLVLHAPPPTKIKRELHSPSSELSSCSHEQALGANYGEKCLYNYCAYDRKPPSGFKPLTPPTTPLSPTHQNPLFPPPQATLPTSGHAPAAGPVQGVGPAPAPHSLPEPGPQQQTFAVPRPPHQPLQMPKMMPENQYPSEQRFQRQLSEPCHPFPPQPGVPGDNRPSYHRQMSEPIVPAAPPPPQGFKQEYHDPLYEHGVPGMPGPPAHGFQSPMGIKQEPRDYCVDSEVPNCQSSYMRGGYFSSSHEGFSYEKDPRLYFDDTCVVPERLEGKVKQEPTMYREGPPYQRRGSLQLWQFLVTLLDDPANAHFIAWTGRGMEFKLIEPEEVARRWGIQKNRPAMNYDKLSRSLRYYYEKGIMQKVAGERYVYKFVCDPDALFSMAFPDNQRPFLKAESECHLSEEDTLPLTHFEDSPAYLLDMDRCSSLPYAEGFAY
# Chain of CRX (O43186 whole entry): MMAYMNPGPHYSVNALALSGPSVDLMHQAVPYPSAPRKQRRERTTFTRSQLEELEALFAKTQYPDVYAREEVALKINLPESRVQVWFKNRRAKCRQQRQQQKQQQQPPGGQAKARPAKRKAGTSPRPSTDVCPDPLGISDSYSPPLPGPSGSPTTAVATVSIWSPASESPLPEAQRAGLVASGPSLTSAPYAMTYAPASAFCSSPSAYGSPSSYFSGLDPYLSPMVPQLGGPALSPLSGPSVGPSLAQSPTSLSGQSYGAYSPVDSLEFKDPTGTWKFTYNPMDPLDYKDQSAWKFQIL
# Chain of ETV6 (P41212 whole entry): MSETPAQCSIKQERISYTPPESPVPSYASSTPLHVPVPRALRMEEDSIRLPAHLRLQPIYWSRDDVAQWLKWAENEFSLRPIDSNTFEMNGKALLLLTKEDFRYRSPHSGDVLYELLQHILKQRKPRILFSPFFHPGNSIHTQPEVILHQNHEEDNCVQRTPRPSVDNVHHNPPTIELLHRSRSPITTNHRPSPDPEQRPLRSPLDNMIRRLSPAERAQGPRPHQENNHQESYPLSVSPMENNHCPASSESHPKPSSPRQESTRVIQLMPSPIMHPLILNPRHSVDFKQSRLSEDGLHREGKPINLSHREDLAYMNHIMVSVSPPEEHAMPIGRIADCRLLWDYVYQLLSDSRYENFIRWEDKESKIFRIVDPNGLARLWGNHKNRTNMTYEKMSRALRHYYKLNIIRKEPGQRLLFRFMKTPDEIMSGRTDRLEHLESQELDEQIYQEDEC
Sequence,binding signal (FEV),binding signal (ETV5),binding signal (HSF1),binding signal (SPIC),binding signal (ELF4),binding signal (ELK4),binding signal (ELF3),binding signal (CRX),binding signal (ETV1),binding signal (ERF),binding signal (ETV3L),binding signal (ETS2),binding signal (SPDEF),binding signal (ETV7),binding signal (ELF5),binding signal (ETV3),binding signal (ETV6)
TAGCAT,"1.13 fold enrichment (6-mer frequency, TF over GST control)","1.09 fold enrichment (6-mer frequency, TF over GST control)","1.38 fold enrichment (6-mer frequency, TF over GST control)","1.07 fold enrichment (6-mer frequency, TF over GST control)","1.16 fold enrichment (6-mer frequency, TF over GST control)","1.16 fold enrichment (6-mer frequency, TF over GST control)","1.15 fold enrichment (6-mer frequency, TF over GST control)","1.42 fold enrichment (6-mer frequency, TF over GST control)","1.17 fold enrichment (6-mer frequency, TF over GST control)","1.09 fold enrichment (6-mer frequency, TF over GST control)","1.14 fold enrichment (6-mer frequency, TF over GST control)","1.11 fold enrichment (6-mer frequency, TF over GST control)","1.21 fold enrichment (6-mer frequency, TF over GST control)","1.11 fold enrichment (6-mer frequency, TF over GST control)","1.01 fold enrichment (6-mer frequency, TF over GST control)","1.16 fold enrichment (6-mer frequency, TF over GST control)","1.15 fold enrichment (6-mer frequency, TF over GST control)"
ATCAGC,,"1.01 fold enrichment (6-mer frequency, TF over GST control)","1.01 fold enrichment (6-mer frequency, TF over GST control)","1 fold enrichment (6-mer frequency, TF over GST control)","1.02 fold enrichment (6-mer frequency, TF over GST control)","1.14 fold enrichment (6-mer frequency, TF over GST control)","1.13 fold enrichment (6-mer frequency, TF over GST control)","1.31 fold enrichment (6-mer frequency, TF over GST control)","1.01 fold enrichment (6-mer frequency, TF over GST control)",,,"1.09 fold enrichment (6-mer frequency, TF over GST control)",,,,,"1.01 fold enrichment (6-mer frequency, TF over GST control)"
TAGAAA,"1.04 fold enrichment (6-mer frequency, TF over GST control)","1.03 fold enrichment (6-mer frequency, TF over GST control)","3.06 fold enrichment (6-mer frequency, TF over GST control)","1.12 fold enrichment (6-mer frequency, TF over GST control)","1.1 fold enrichment (6-mer frequency, TF over GST control)","1.13 fold enrichment (6-mer frequency, TF over GST control)",,"1.58 fold enrichment (6-mer frequency, TF over GST control)","1.13 fold enrichment (6-mer frequency, TF over GST control)","1.04 fold enrichment (6-mer frequency, TF over GST control)","1.08 fold enrichment (6-mer frequency, TF over GST control)","1.08 fold enrichment (6-mer frequency, TF over GST control)","1.04 fold enrichment (6-mer frequency, TF over GST control)","1.12 fold enrichment (6-mer frequency, TF over GST control)",,"1.05 fold enrichment (6-mer frequency, TF over GST control)","1.06 fold enrichment (6-mer frequency, TF over GST control)"
